Outcome and AC50 data for six compounds are collected here from PubChem BioAssay (EPA / NIEHS).

Experiment [1] is described as follows: ATG_PBREM_CIS: Attagene CIS-FACTORIAL HepG2 Assay for human Phenobarbital-responsive Enhancer Module (PBREM) (AID 2282955; active means hit-call score of the fitted dose curve at least 0.9, where 1 is the maximum; inactive means score below 0.9). To be noted: HepG2 PBREM cis-reporter, Attagene multiplexed transcription; actives raise or lower the signal. The gist of the method: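 HepG2 cells transiently transfected with multiple cis-regulated reporter transcription units; endogenous factor activity at the PBREM element measured as reporter mRNA 24 h after dosing, via RT-PCR and capillary electrophoresis of fluorescent fragments; bidirectional fitting versus DMSO.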

Experiment [2] has as its target Nuclear receptor subfamily 1 group I member 3 (Homo sapiens) (UniProt Q14994). The experiment is described as follows: ATG_CAR_TRANS: Attagene TRANS-FACTORIAL HepG2 Assay for human Constitutive Androstane Receptor (CAR) (AID 2282969).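 Further: activators raise reporter mRNA above DMSO so AC50 marks induction.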 The note with it: HepG2 Attagene TRANS-FACTORIAL CAR reporter. The gist of the method:
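Signal is reporter mRNA induction relative to DMSO, measured 24 h after dosing by RT-PCR with fluorescent primer extension and capillary electrophoresis. Human HepG2 liver cells carried transiently transfected chimeric NR-Gal4/GAL4-UAS reporter constructs.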

Experiment [3] can be described thus: ATG_GAL4_TRANS: Attagene TRANS-FACTORIAL HepG2 Assay for GAL4 (Internal Marker) (AID 2282976). The note with it: HepG2 Attagene TRANS GAL4 internal marker reporter. The essentials:
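First, HepG2 cells were transfected with reporter units under GAL4-UAS control. Next, they were treated with chemical for 24 h. Finally, RNA was reverse-transcribed, PCR-amplified, FAM-labelled and resolved by capillary electrophoresis, with induction scored against DMSO.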

The target in experiment [4] is Oxysterols receptor LXR-alpha (Homo sapiens) (UniProt Q13133). The experiment is described as follows: ATG_LXRa_TRANS: Attagene TRANS-FACTORIAL HepG2 Assay for human Liver X Receptor alpha (LXRa) (AID 2282980). To be noted: HepG2 Attagene TRANS reporter, LXRa transactivation. The essentials: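 Transfect HepG2 with GAL4-UAS multiplex reporter constructs (TRANS format, chimeric receptor-GAL4); treat 24 h; extract RNA, reverse-transcribe, PCR-amplify, FAM-label, HpaI-digest; resolve fragments by capillary electrophoresis. Upward response vs DMSO.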

The target in experiment [5] is Oxysterols receptor LXR-beta (Homo sapiens) (UniProt P55055). The experiment is described as follows: ATG_LXRb_TRANS: Attagene TRANS-FACTORIAL HepG2 Assay for human Liver X Receptor beta (LXRb) (AID 2282981). To be noted: HepG2 Attagene TRANS GAL4-LXRb reporter, mRNA. The essentials: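 After 24 h chemical treatment of transfected HepG2 cells carrying exogenous NR-Gal4 chimeras, reporter mRNA was quantified by fluorescent RT-PCR and capillary electrophoresis; activity taken as increase over DMSO controls.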

Experiment [6] has as its target Nuclear receptor subfamily 4 group A member 2 (Homo sapiens) (UniProt P43354). Put plainly: ATG_NURR1_TRANS: Attagene TRANS-FACTORIAL HepG2 Assay for human Nuclear Receptor Related Protein 1 (NURR1) (AID 2282985). The note with it: HepG2 Attagene TRANS reporter, mRNA readout. The gist of the method:
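Reporter transcript induction, measured by RT-PCR with fluorescent labelling, HpaI digestion and capillary electrophoresis, after 24 hr dosing of human HepG2 cells transiently expressing an exogenous NR-Gal4 fusion with GAL4-UAS-driven reporters; DMSO as baseline.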

Experiment [7] concerns the target human Peroxisome Proliferator-activated Receptor alpha (PPARa), PPARA (gene 5465) (UniProt Q07869). The experiment is described as follows: ATG_PPARa_TRANS: Attagene TRANS-FACTORIAL HepG2 Assay for human Peroxisome Proliferator-activated Receptor alpha (PPARa) (AID 2283001).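 On AC50: potency for gain of reporter signal over DMSO so agonist or activator.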 The essentials:
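Reporter transcripts quantified by RT-PCR plus capillary electrophoresis after 24 h treatment, fitted upward relative to DMSO. Cells: human HepG2 transiently carrying multiple GAL4-UAS reporter units driven by NR-Gal4 chimeras.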

The target of experiment [8] is human Peroxisome Proliferator-activated Receptor delta (PPARd), PPARD (gene 5467) (UniProt Q03181). The experiment is described as follows: ATG_PPARd_TRANS: Attagene TRANS-FACTORIAL HepG2 Assay for human Peroxisome Proliferator-activated Receptor delta (PPARd) (AID 2283002). The essentials: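 Read-out is induced reporter mRNA, quantified by RT-PCR with fluorescent labelling and capillary electrophoresis after 24 h dosing. Cells are HepG2 transiently carrying multiple GAL4-UAS reporter units driven by exogenous NR-GAL4 chimeras; DMSO serves as baseline.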

The target in experiment [9] is human RAR-related Orphan Receptor beta (RORb), RORB (gene 6096) (UniProt Q92753). Put plainly: ATG_RORb_TRANS: Attagene TRANS-FACTORIAL HepG2 Assay for human RAR-related Orphan Receptor beta (RORb) (AID 2283010). The essentials:
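Transfect HepG2 with multiple GAL4-UAS reporter transcription units; dose chemicals for 24 h; isolate RNA, reverse-transcribe and PCR-amplify reporter sequences; label, digest and resolve fragments by capillary electrophoresis; fit increases relative to DMSO.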

The target of experiment [10] is human Vitamin D Receptor (VDR), VDR (gene 7421) (UniProt P11473). The experiment is described as follows: ATG_VDR_TRANS: Attagene TRANS-FACTORIAL HepG2 Assay for human Vitamin D Receptor (VDR) (AID 2283022). The gist of the method: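 Steps: transfect HepG2 with GAL4-UAS-driven reporter constructs; dose compounds 24 h; isolate RNA, reverse-transcribe, PCR-amplify with 6-FAM-labelled primer extension and HpaI digestion; quantify fragments by capillary electrophoresis relative to DMSO.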

Experiment [11] can be described thus: CCTE_Harrill_HTTr_Apoptosis_MCF7: CCTE's 6-hour Apoptosis Assessment for the High-Throughput Transcriptomics (HTTr) Platform, in MCF-7 cells cultured in DMEM + 10% fetal bovine serum, Harrill Lab (AID 2284011; active means hit-call score of the fitted dose curve at least 0.9, where 1 is the maximum; inactive means score below 0.9). The essentials: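 MCF-7 (DMEM + 10% FBS), 384-well; 8-pt dilution series, 6 h chemical exposure; caspase-3/7 activation via CellEvent Caspase 3/7 Green, HCI; bidirectional fit vs DMSO.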

For experiment [12], the target named is Retinoic acid receptor alpha (Homo sapiens) (UniProt P10276). Put plainly: ATG_DR5_RAR_CIS: Attagene CIS-FACTORIAL HepG2 Assay for human Retinoic Acid Receptor Alpha (RARE), DR5 submotif (AID 2282934; active means hit-call score of the fitted dose curve at least 0.9, where 1 is the maximum; inactive means score below 0.9). The note with it: HepG2 Attagene cis-factorial RARE DR5 reporter, mRNA; actives raise or lower the signal. The essentials:
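Reporter transcripts from a DR5-regulated unit, measured via RT-PCR plus capillary electrophoresis, reflect endogenous RAR activity in transiently transfected human HepG2 liver cells. Exposure lasted 24 h; gain or loss of signal scored against DMSO.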

Experiment [13] concerns the target Glucocorticoid receptor (Homo sapiens) (UniProt P04150). Put plainly: ATG_GR_TRANS: Attagene TRANS-FACTORIAL HepG2 Assay for human Glucocorticoid Receptor (GR) (AID 2282978).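 Further: activators score as hits since higher reporter transcript over DMSO is fitted.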 To be noted: HepG2 Attagene TRANS GR reporter, mRNA transcription. The essentials:
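HepG2 cells transiently transfected with multiplexed reporter units in which chimeric NR-GAL4 proteins drive GAL4-UAS reporters; 24 h compound exposure. Reporter mRNA measured by RT-PCR, 6-FAM labelling, HpaI digestion and capillary electrophoresis; gain-of-signal fitted versus DMSO.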

The nature of experiment [14]: ATG_M_32_TRANS: Attagene TRANS-FACTORIAL HepG2 Assay for M32 Transcription Factor (Internal Marker) (AID 2282984).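 Further: transcript level of a background control reporter unit measured by RT-PCR and capillary electrophoresis.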 To be noted: HepG2 Attagene TRANS M32 internal marker reporter. The gist of the method:
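Internal background reporter in transfected HepG2: after 24 h chemical exposure, RNA reverse-transcribed, reporter cDNA amplified, fluorescently labelled and HpaI-cut, then sized by capillary electrophoresis. Gain of signal fitted against DMSO control.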

Experiment [15] addresses human Thyroid Receptor alpha (THRa1), THRA (gene 7067) (UniProt P10827). The experiment is described as follows: ATG_THRa1_TRANS: Attagene TRANS-FACTORIAL HepG2 Assay for human Thyroid Receptor alpha (THRa1) (AID 2283014). The essentials: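 Reporter transcript induction, read by capillary electrophoresis of 6-FAM-labelled RT-PCR products, reflects activity of a transfected THRa1-Gal4 fusion in HepG2 liver cells. Cells were dosed for 24 h; activity was fitted in the positive direction against DMSO.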

Experiment [16] can be described thus: TOX21_p53_BLA_p2_viability: Viability Assessment in the Tox21 HCT-116 p53 Agonism Beta-lactamase Assay, Phase 2 (AID 2283591).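 Further: compound exposure lasted 16 h at 37 °C; actives lower the ATP signal meaning cytotoxicity.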 The essentials: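 Cytotoxicity readout: CellTiter-Glo ATP luminescence, 30 min at room temperature, after the beta-lactamase read. Cells were HCT116 exposed 16 h at 37C to compounds pin-transferred at 217-fold dilution from DMSO stocks.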

A short description of experiment [17]: TOX21_p53_BLA_p3_viability: Viability Assessment in the Tox21 HCT-116 p53 Agonism Beta-lactamase Assay, Phase 3 (AID 2283593).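 Further: cells exposed to compound for 16 h before reading.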 The gist of the method: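 Cellular ATP was quantified by CellTiter-Glo luminescence, read after 30 min at room temperature. Beforehand, HCT116 cells (4000/well) received compound 5 h post-seeding, 217-fold diluted from DMSO, then incubated 16 h at 37C.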

Experiment [18] can be described thus: TOX21_p53_BLA_p4_viability: Viability Assessment in the Tox21 HCT-116 p53 Agonism Beta-lactamase Assay, Phase 4 (AID 2283597).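 Further: hits lower the luminescence signal meaning cytotoxicity.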 The gist of the method: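 Readout: ATP luminescence (CellTiter-Glo), measured 30 min after reagent addition at RT. The reagent followed a 2 h CCF4-AM incubation, and the cells had been exposed to compound for 16 h at 37C.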
Experiment [19] addresses Bile acid receptor (Homo sapiens) (UniProt Q96RI1). Put plainly: ATG_IR1_CIS: Attagene CIS-FACTORIAL HepG2 Assay for human Nuclear Receptor Subfamily 1 Group H Member 4 (NR1H4), IR1 submotif (AID 2282946; active means hit-call score of the fitted dose curve at least 0.9, where 1 is the maximum; inactive means score below 0.9). The note with it: IR1 reporter transcription, actives raise or lower the signal. The gist of the method:
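HepG2 cells transiently transfected with multiplexed cis-element reporter units read endogenous transcription factor activity. After 24 h compound exposure, reporter mRNA was quantified by RT-PCR, fluorescent labelling, HpaI digestion and capillary electrophoresis; bidirectional fitting versus DMSO baseline.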

Results filed as inconclusive are left out. The source made the active and inactive calls. How the source made its calls, unless noted: active means hit-call score of the fitted dose curve at least 0.9, where 1 is the maximum; inconclusive means response in the unintended direction; inactive means score below 0.9.

The AC50 is the concentration at which the activity in the assay is half-maximal.

Sequence of Oxysterols receptor LXR-alpha (Homo sapiens) (Q13133 whole entry, looked up, the tested form may be a part): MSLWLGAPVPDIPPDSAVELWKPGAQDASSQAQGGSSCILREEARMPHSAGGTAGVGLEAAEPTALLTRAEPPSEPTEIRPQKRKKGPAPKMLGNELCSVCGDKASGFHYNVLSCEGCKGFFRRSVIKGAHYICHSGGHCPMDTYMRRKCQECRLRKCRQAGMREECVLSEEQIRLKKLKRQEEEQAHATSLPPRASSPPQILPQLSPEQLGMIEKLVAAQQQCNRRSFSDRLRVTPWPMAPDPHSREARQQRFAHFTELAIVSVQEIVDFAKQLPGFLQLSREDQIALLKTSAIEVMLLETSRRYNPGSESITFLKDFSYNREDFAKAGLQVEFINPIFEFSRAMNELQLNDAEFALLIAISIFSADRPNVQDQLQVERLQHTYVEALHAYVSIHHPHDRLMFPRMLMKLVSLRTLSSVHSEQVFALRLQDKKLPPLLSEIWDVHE
Sequence of Glucocorticoid receptor (Homo sapiens) (P04150 whole entry, looked up, the tested form may be a part): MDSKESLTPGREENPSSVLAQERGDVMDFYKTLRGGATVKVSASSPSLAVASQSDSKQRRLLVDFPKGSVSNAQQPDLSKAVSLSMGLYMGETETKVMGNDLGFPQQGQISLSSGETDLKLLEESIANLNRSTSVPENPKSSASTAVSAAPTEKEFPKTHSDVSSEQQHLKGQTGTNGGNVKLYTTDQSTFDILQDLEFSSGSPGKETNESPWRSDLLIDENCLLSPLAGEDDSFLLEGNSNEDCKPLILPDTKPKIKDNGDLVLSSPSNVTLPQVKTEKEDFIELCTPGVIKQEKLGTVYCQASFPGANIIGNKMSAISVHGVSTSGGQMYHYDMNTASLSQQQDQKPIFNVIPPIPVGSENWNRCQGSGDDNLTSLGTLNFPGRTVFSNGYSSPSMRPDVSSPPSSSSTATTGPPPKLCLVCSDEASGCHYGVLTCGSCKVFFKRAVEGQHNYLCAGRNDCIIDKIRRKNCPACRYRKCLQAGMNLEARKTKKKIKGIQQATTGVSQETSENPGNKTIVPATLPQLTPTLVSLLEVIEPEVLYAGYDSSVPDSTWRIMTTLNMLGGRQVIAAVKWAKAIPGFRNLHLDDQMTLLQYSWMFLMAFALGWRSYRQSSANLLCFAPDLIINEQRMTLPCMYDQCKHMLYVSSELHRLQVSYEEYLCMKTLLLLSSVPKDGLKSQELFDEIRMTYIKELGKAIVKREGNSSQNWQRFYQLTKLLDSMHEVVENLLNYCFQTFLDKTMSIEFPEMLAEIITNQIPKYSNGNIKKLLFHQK
Sequence of human Thyroid Receptor alpha (THRa1), THRA (gene 7067) (P10827 whole entry, looked up, the tested form may be a part): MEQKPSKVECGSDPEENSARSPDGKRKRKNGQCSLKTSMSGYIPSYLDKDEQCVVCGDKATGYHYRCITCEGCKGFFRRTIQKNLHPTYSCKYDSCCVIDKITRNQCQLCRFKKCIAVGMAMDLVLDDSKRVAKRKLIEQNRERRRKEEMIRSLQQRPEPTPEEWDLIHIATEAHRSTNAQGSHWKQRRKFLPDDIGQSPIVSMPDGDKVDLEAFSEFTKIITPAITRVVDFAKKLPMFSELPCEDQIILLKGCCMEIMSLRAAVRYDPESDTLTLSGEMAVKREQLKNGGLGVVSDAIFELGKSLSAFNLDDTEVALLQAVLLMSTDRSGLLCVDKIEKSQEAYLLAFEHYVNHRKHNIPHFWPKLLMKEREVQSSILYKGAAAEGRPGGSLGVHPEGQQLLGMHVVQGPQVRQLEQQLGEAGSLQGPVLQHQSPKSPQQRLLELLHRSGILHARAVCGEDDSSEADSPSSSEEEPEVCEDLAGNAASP
Sequence of Nuclear receptor subfamily 1 group I member 3 (Homo sapiens) (Q14994 whole entry, looked up, the tested form may be a part): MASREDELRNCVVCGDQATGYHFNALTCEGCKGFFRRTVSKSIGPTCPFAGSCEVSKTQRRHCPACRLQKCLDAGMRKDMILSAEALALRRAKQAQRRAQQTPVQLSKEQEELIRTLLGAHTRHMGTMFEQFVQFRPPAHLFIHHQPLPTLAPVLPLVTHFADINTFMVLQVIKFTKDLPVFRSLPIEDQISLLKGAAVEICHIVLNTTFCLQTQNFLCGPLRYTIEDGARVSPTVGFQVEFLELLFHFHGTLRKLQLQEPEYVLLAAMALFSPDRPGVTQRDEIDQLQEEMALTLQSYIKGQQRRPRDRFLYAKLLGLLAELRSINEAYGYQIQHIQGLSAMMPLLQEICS
Sequence of human RAR-related Orphan Receptor beta (RORb), RORB (gene 6096) (Q92753 whole entry, looked up, the tested form may be a part): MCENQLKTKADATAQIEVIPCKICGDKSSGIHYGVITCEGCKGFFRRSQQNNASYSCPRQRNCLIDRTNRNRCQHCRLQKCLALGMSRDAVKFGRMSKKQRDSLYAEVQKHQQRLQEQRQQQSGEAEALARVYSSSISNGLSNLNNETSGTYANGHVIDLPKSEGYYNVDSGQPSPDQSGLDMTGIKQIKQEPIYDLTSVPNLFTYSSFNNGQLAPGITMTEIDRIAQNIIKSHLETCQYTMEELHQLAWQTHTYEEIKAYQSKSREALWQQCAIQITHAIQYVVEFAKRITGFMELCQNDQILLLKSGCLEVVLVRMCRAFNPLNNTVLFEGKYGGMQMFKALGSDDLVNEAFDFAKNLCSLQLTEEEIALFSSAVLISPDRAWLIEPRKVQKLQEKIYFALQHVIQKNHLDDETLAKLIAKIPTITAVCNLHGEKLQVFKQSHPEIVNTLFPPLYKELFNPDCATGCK
Sequence of Oxysterols receptor LXR-beta (Homo sapiens) (P55055 whole entry, looked up, the tested form may be a part): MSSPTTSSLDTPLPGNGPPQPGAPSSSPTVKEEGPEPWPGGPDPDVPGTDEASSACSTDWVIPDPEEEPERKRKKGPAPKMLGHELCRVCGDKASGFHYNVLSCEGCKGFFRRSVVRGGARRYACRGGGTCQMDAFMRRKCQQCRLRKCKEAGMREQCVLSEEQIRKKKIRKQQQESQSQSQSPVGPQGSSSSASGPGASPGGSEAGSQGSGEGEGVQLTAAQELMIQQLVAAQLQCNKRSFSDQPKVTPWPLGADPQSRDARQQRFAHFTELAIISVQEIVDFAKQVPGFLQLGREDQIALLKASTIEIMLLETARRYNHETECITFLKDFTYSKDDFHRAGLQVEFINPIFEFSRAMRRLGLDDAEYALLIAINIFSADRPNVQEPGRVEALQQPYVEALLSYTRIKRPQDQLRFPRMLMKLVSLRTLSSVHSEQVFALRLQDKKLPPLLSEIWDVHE
Sequence of Retinoic acid receptor alpha (Homo sapiens) (P10276 whole entry, looked up): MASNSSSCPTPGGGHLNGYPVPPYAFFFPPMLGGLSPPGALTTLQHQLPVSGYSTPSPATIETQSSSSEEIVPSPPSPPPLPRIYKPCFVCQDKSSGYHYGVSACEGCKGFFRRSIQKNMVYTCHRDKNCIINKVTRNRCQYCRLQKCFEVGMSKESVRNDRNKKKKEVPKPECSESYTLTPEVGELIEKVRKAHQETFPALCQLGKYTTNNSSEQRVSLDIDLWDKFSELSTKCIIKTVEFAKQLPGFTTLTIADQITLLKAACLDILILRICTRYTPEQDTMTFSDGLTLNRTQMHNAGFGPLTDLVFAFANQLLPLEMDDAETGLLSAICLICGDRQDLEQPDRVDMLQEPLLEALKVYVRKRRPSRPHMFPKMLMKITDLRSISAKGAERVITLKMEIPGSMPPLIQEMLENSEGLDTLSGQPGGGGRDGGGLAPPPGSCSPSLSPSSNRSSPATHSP
Sequence of human Peroxisome Proliferator-activated Receptor delta (PPARd), PPARD (gene 5467) (Q03181 whole entry, looked up, the tested form may be a part): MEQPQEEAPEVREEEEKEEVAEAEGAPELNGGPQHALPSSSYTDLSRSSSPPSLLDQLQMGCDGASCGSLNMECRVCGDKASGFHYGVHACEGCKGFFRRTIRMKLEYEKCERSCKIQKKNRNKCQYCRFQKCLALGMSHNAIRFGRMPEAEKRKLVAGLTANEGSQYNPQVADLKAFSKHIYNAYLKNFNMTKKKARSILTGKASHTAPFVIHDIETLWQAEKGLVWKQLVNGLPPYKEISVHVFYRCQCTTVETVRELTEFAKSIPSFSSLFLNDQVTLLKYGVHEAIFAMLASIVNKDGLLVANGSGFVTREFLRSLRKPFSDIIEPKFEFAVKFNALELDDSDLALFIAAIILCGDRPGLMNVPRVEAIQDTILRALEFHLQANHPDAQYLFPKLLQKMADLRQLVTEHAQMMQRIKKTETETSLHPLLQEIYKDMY
Sequence of Nuclear receptor subfamily 4 group A member 2 (Homo sapiens) (P43354 whole entry, looked up, the tested form may be a part): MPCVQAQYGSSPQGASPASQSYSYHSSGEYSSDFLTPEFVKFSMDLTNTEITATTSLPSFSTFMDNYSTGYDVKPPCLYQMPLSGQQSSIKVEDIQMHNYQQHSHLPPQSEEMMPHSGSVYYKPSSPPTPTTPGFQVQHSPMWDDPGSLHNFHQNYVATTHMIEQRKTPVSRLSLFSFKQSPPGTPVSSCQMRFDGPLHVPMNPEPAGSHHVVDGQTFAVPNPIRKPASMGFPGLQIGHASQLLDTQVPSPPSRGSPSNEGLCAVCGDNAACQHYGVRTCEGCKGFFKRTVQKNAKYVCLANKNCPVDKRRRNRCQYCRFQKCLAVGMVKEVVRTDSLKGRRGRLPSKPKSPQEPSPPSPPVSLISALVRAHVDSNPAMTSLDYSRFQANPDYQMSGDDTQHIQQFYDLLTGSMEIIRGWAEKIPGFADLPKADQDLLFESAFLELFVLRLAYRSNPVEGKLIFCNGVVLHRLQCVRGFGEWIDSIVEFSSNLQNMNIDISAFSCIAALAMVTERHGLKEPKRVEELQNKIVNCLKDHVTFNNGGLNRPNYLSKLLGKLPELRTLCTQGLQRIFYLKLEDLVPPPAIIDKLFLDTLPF
Sequence of human Peroxisome Proliferator-activated Receptor alpha (PPARa), PPARA (gene 5465) (Q07869 whole entry, looked up, the tested form may be a part): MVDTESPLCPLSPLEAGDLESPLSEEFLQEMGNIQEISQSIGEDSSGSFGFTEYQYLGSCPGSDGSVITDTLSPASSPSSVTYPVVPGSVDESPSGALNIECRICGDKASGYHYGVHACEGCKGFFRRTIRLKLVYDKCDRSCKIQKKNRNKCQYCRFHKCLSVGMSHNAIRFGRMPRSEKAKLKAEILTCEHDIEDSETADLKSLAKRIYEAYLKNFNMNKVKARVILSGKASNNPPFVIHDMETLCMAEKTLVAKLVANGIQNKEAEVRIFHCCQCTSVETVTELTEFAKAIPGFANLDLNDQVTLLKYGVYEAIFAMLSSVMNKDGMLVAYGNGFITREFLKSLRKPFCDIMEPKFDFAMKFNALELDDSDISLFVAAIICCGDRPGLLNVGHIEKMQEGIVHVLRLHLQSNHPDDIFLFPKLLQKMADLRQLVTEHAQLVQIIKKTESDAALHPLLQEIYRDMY

Consider `CC(=O)C=Cc1ccccc1`, for which the outcome in experiment [1], in experiment [2], in experiment [3], in [4], in experiment [5] and in experiment [6] was inactive. Also, the compound was classed as inactive in experiment [8], in experiment [9], in [10] and in [11]. Moreover, the AC50 in [7] is 100 µM (active).
In the case of `Nc1c(Cl)c(Cl)c(Cl)c(Cl)c1Cl`, the compound was called inactive in experiment [12], in experiment [1], in experiment [13], in experiment [4], in experiment [14] and in experiment [6]. Moreover, the call in [7], in experiment [8], in [15] and in experiment [10] was inactive. Also, the figures for the AC50 in [2] and in [5] were 27.3 µM (active) and 26.1 µM (active), respectively.
Turning to `CC1CCCC1.[C-]#[O+].[C-]#[O+].[C-]#[O+].[Mn]`, the call in experiment [12], in experiment [1], in [2], in [13], in experiment [5] and in experiment [14] was inactive. Further, the compound was called inactive in experiment [7], in experiment [15], in experiment [10], in experiment [16], in [17] and in experiment [18].
With `Oc1ccc(Cl)cc1`, the compound was called inactive in experiment [12], in experiment [2], in experiment [4], in [15], in experiment [10] and in experiment [16]. Also, the call in [18] and in experiment [11] was inactive.
With `C[N+](C)(C)CC(=O)O`, the compound was classed as inactive in [3], in experiment [4], in experiment [14], in experiment [8], in experiment [9] and in experiment [11].
With `CNC(=O)Oc1cc(C)c(SC)c(C)c1`, the result in experiment [19], in experiment [1], in experiment [2], in experiment [13], in experiment [5] and in experiment [6] was inactive. For the same compound, the result in experiment [7], in experiment [8], in [9], in experiment [15], in experiment [10] and in experiment [11] was inactive.
